In PubChem BioAssay one finds viability and Her2 level data, which are given here for 40 compounds.

The source made the active and inactive calls.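 The calls were made as follows: active = Her2 level under about 52% in both replicate screens, with viability over 70% of control (limit read from the data); inconclusive = Her2 under the limit in one screen only, or viability under 70%; inactive = Her2 level above the set limit.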

Test system in one experiment: not listed separately
As to the kind of experiment: Her2 expression decrease, cell viability multiplex – SKBR3 breast tumor cells, AlphaScreen, ATP viability, primary screen (AID 461).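 As to Her2 level: lower value means less Her2 protein in the cells.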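 As to viability: percent of carrier control wells set as 100% viability.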 Conditions: SKBR3 Her2 protein level, 18-24 h, measured here: SKBR3 viability, ATP luminescence, at 10 µM. For orientation: Bead proximity is the source of the signal in Alpha formats.
For `CC1(C)Cc2cccc(OCC(=O)O)c2O1`, the viability is 107%.
As for `CCn1cc(C(=O)O)c(=O)c2cc(F)c(N3CCN(C(=O)Nc4ccccc4)CC3)cc21`, the viability was 108%.
Same read-out and setting: next, `[O-][n+]1c2ccc3nonc3c2nn1-c1ccccc1Cl`: 136%; `Cc1oc(-c2ccccc2Cl)nc1CSCC(=O)N1CCCC1`: 72%; `CC(NC(=O)Cc1cccs1)c1ccc2c(c1)OCO2` (stereo not given): 125%.
The same measure, in the same setting: the same measure for `O=C(NCc1ccco1)c1csc(Nc2ccccc2Cl)n1`: 70.5%.
For `O=C(Nc1ccc2c(c1)OCO2)C1CCCN1C(=O)Nc1ccccc1F` (stereo not given), the viability worked out at 110%.
`COCCNC(=O)CC(NS(=O)(=O)c1ccc(NC(C)=O)cc1)C(C)C` (stereo not given): the viability came to 97%.
As to `Cc1ccc(S(=O)(=O)NCCN2CCOCC2)cc1C`, the viability worked out at 88.5%.
Same read-out and setting: the same measure for `Cc1n[nH]c(C)c1S(=O)(=O)N1CCN(c2ccccn2)CC1`: 99.5%.
As to `COCCNC(=O)CN(C)S(=O)(=O)c1ccc2c(c1)OCCO2`, the viability amounted to 107%.
In the case of `Cc1cc(C(F)F)n2nc(C(=O)Nc3ccc(S(=O)(=O)N4CCCCCC4)cc3)nc2n1`, the viability was determined as 74%.
For the compound `O=C(O)C1C2C=CC(O2)C1C(=O)NCc1ccc(Cl)cc1` (stereo not given), the viability came to 107%.
In the case of `Cc1ccc(NC2c3ncccc3C(=O)N2C2CCCCC2)cc1C` (stereo not given), the viability was found to be 98.5%.
Regarding `C=CCOc1ccc(C2C(C(=O)c3ccco3)=C(O)C(=O)N2Cc2cccnc2)cc1` (stereo not given), the viability amounted to 108%.
On the same count and under the same terms, the same measure for `COCCNC(=O)C(c1ccncc1)N(C(=O)Cn1nnc2ccccc21)c1ccc(OC)cc1` (stereo not given): 96%; for `CCOc1ccc(NC(=O)CSc2nnc(Cc3cccn3C)n2-c2ccc(OC)cc2)cc1`: 82%.
Consider `CCOC(=O)N1CCC(O)(c2cc(C)c(C)cc2C)CC1`, for which the viability came out at 102%.
For `Clc1cccc(Nc2c3c(nc4ncnn24)CCC3)c1`, the viability is 94.5%.
Turning to `O=c1cc(-c2ccc(Cl)cc2)[nH][nH]1`, the viability turned out to be 108%.
The same measure, in the same setting: next, `Cc1nc(N)c(C#N)c(-c2cccnc2)c1C`: 94%.
For `CCOC(=O)c1c(NC(=O)OC)sc(C(=O)N(C)C)c1C`, the viability worked out at 109%.
Regarding `O=C(NCCO)c1scc2c1OCCO2`, the viability worked out at 104%.
Take `c1ccc2c(c1)Cn1c-2nc2ccccc21`: the viability came out at 114%.
With `CCOC(=O)C1=C(C)Nc2ncnn2C1c1ccccc1F` (stereo not given), the viability stood at 94%.
As for `Cc1nc2ccc(NC(=O)N3CCOCC3)cc2s1`, the viability came to 87.5%.
On the same count and under the same terms, the same measure for `Nc1nnnn1/N=C/c1ccccc1OCc1ccccc1`: 118%.
On the same count and under the same terms, the same measure for `COc1cccc(-c2noc(-c3cccs3)n2)c1`: 96.5%; for `CC1CCN(S(=O)(=O)c2ccc(S(=O)(=O)NCC(=O)C(C)(C)C)cc2)CC1`: 108%; for `OCCN1CCN(CC(O)COc2ccc3ccccc3c2)CC1` (stereo not given): 88.5%.
On to `O=C(NCc1cccnc1)c1ccccc1Br`, for which the viability was 110%.
`C=CCNC(=O)c1cccc(Br)c1`: the viability amounted to 92%.
With `CC(c1nnc(SCC(=O)Nc2sccc2C#N)n1-c1ccc(Cl)cc1)N(C)C` (stereo not given), the viability was 103%.
Take `O=C(c1cc(S(=O)(=O)N2CCOCC2)ccc1F)N1CCCc2ccccc21`: the viability was 99%.
Turning to `CC(C)Oc1ccc(N2CC(C(=O)Nc3ccccc3F)CC2=O)cc1` (stereo not given), the viability came out at 101%.
In the case of `COCCn1c(C23CC4CC(CC(C4)C2)C3)n[nH]c1=S`, the viability came to 90%.
Regarding `COc1cccc(C2=Nn3c(nnc3-c3ccccc3O)SC2)c1`, the viability was found to be 100%.
On to `COc1cc(OC)c(OC)cc1CN(C)CCc1ccccn1`, for which the viability came out at 104%.
Turning to `CC(=O)c1c(C)nn(CC(O)COc2ccc3c(c2)CCC3)c1C` (stereo not given), the viability is 93.5%.
For the compound `Cc1cccn2cc(-c3ccccc3)nc12`, the viability came out at 78%.

The target of another experiment is Receptor tyrosine-protein kinase erbB-2 (Homo sapiens) (UniProt P04626). The experiment is described as above. Particulars: 18-24 h, at 10 µM, stronger effect = lower value.
Sequence of Receptor tyrosine-protein kinase erbB-2 (Homo sapiens) (P04626 whole entry, looked up): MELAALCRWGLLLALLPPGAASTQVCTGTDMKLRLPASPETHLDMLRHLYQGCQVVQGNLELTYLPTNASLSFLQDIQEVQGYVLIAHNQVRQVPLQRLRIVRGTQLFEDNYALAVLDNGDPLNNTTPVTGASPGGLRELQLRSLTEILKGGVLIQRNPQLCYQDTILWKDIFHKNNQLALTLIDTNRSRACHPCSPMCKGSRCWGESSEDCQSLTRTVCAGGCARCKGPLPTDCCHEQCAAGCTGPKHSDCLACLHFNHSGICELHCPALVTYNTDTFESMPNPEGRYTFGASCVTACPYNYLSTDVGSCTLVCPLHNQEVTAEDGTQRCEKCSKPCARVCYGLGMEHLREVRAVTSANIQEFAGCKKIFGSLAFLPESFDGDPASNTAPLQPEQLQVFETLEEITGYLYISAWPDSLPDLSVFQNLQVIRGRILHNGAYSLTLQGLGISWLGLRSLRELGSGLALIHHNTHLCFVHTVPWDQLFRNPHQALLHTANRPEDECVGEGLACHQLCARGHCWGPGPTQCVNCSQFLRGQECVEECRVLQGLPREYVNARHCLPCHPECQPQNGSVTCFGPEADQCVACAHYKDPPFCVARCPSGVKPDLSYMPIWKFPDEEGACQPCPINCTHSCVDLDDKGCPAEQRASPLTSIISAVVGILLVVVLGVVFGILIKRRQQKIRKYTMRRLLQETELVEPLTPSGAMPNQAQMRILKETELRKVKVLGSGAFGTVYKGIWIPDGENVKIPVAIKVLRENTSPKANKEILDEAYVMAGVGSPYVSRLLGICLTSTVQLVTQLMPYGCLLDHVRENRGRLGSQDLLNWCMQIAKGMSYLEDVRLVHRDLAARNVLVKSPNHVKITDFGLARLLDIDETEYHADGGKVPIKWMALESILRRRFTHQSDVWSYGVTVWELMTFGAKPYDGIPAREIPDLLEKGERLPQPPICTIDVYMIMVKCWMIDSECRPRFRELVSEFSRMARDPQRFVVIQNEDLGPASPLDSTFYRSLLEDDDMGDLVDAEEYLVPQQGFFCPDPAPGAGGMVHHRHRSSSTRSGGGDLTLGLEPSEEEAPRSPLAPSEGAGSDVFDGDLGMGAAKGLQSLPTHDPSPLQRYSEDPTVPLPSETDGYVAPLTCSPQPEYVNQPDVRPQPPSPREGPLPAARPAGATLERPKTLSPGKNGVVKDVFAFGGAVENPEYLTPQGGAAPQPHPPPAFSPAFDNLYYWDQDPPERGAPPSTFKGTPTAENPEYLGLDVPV
Consider `CC1(C)Cc2cccc(OCC(=O)O)c2O1`, for which the Her2 level is 90% (inactive).
Regarding `CCn1cc(C(=O)O)c(=O)c2cc(F)c(N3CCN(C(=O)Nc4ccccc4)CC3)cc21`, the Her2 level is 92% (inactive).
As for `[O-][n+]1c2ccc3nonc3c2nn1-c1ccccc1Cl`, the Her2 level is 124% (inactive).
The same measure, in the same setting: the same measure for `Cc1oc(-c2ccccc2Cl)nc1CSCC(=O)N1CCCC1`: 86.5% (inactive); for `CC(NC(=O)Cc1cccs1)c1ccc2c(c1)OCO2` (stereo not given): 81.5% (inactive); for `O=C(NCc1ccco1)c1csc(Nc2ccccc2Cl)n1`: 97.5% (inactive).
On to `O=C(Nc1ccc2c(c1)OCO2)C1CCCN1C(=O)Nc1ccccc1F` (stereo not given), for which the Her2 level was 90% (inactive).
Turning to `COCCNC(=O)CC(NS(=O)(=O)c1ccc(NC(C)=O)cc1)C(C)C` (stereo not given), the Her2 level was 122% (inactive).
As for `Cc1ccc(S(=O)(=O)NCCN2CCOCC2)cc1C`, the Her2 level was 93% (inactive).
Regarding `Cc1n[nH]c(C)c1S(=O)(=O)N1CCN(c2ccccn2)CC1`, the Her2 level is 108% (inactive).
As to `COCCNC(=O)CN(C)S(=O)(=O)c1ccc2c(c1)OCCO2`, the Her2 level is 102% (inactive).
On to `Cc1cc(C(F)F)n2nc(C(=O)Nc3ccc(S(=O)(=O)N4CCCCCC4)cc3)nc2n1`, for which the Her2 level was 73.5% (inactive).
Take `O=C(O)C1C2C=CC(O2)C1C(=O)NCc1ccc(Cl)cc1` (stereo not given): the Her2 level is 94.5% (inactive).
Turning to `Cc1ccc(NC2c3ncccc3C(=O)N2C2CCCCC2)cc1C` (stereo not given), the Her2 level is 94.5% (inactive).
For the compound `C=CCOc1ccc(C2C(C(=O)c3ccco3)=C(O)C(=O)N2Cc2cccnc2)cc1` (stereo not given), the Her2 level is 89.5% (inactive).
Still for that read-out and setting: next, `COCCNC(=O)C(c1ccncc1)N(C(=O)Cn1nnc2ccccc21)c1ccc(OC)cc1` (stereo not given): 73.5% (inactive).
Consider `CCOc1ccc(NC(=O)CSc2nnc(Cc3cccn3C)n2-c2ccc(OC)cc2)cc1`, for which the Her2 level was 81% (inactive).
For `CCOC(=O)N1CCC(O)(c2cc(C)c(C)cc2C)CC1`, the Her2 level is 95.5% (inactive).
As to `Clc1cccc(Nc2c3c(nc4ncnn24)CCC3)c1`, the Her2 level was 82.5% (inactive).
With `O=c1cc(-c2ccc(Cl)cc2)[nH][nH]1`, the Her2 level was 84% (inactive).
For the compound `Cc1nc(N)c(C#N)c(-c2cccnc2)c1C`, the Her2 level was 83.5% (inactive).
`CCOC(=O)c1c(NC(=O)OC)sc(C(=O)N(C)C)c1C`: the Her2 level was 94.5% (inactive).
Regarding `O=C(NCCO)c1scc2c1OCCO2`, the Her2 level was 92% (inactive).
Still for that read-out and setting: next, `c1ccc2c(c1)Cn1c-2nc2ccccc21`: 95% (inactive).
Turning to `CCOC(=O)C1=C(C)Nc2ncnn2C1c1ccccc1F` (stereo not given), the Her2 level is 110% (inactive).
Regarding `Cc1nc2ccc(NC(=O)N3CCOCC3)cc2s1`, the Her2 level is 79.5% (inactive).
Consider `Nc1nnnn1/N=C/c1ccccc1OCc1ccccc1`, for which the Her2 level was 96.5% (inactive).
As to `COc1cccc(-c2noc(-c3cccs3)n2)c1`, the Her2 level was 87% (inactive).
In the case of `CC1CCN(S(=O)(=O)c2ccc(S(=O)(=O)NCC(=O)C(C)(C)C)cc2)CC1`, the Her2 level was 97% (inactive).
Same read-out and setting: next, `OCCN1CCN(CC(O)COc2ccc3ccccc3c2)CC1` (stereo not given): 82% (inactive); `O=C(NCc1cccnc1)c1ccccc1Br`: 98.5% (inactive).
For the compound `C=CCNC(=O)c1cccc(Br)c1`, the Her2 level is 94% (inactive).
For `CC(c1nnc(SCC(=O)Nc2sccc2C#N)n1-c1ccc(Cl)cc1)N(C)C` (stereo not given), the Her2 level is 74% (inactive).
`O=C(c1cc(S(=O)(=O)N2CCOCC2)ccc1F)N1CCCc2ccccc21`: the Her2 level is 87% (inactive).
For `CC(C)Oc1ccc(N2CC(C(=O)Nc3ccccc3F)CC2=O)cc1` (stereo not given), the Her2 level was 122% (inactive).
On to `COCCn1c(C23CC4CC(CC(C4)C2)C3)n[nH]c1=S`, for which the Her2 level was 94.5% (inactive).
Take `COc1cccc(C2=Nn3c(nnc3-c3ccccc3O)SC2)c1`: the Her2 level was 61% (inactive).
As for `COc1cc(OC)c(OC)cc1CN(C)CCc1ccccn1`, the Her2 level is 107% (inactive).
Turning to `CC(=O)c1c(C)nn(CC(O)COc2ccc3c(c2)CCC3)c1C` (stereo not given), the Her2 level was 105% (inactive).
Still for that read-out and setting: next, `Cc1cccn2cc(-c3ccccc3)nc12`: 77% (inactive).

Usually viability stands for a read-out of living cells in per cent, often relative to untreated cells.
